Data on 18 compounds can be found in article PMC5540273 (PLoS ONE, 2017).

Among the test systems are PRKX; PRP4; QSK; RAF1; RET; RIOK1; RIOK2; RIOK3; RIPK1.
Holding throughout (conditions): concentration: 1 μM, replicates: in singlicate; n = 1
A further test deals with T1, PYK2.
T1 construct: gene PTK2B

The structures appear in SMILES notation.
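Further: KINOMEscan kinase panel screen.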

For `COc1cc(Nc2nccc(N3CCC(NC(=O)C(C)c4ccc(Cl)cc4)C3)n2)cc(OC)c1OC` (stereo not drawn) [GSK1379757], the “%Inh” value in the test with PRKX is 5%; in the test on PRP4, 23%; in the test on PYK2, 10%; with QSK it was 2%; in the test on RAF1, 10%; with RET it was 7%. For the same compound, the “%Inh” value in the test on RIOK1 was 58%; in the test with RIOK2, 0%; in the test with RIOK3, 54%; in the test on RIPK1, 20%.
Regarding `Cc1c(Cn2c(C)nn3c(=O)cc(N4CCO[C@H](C)C4)nc23)cccc1C(F)(F)F` [GSK2373690], the “%Inh” value in the test on PRKX came to 29%; in the test on PRP4 it was 26%; with PYK2, 1%; in the test on QSK, 14%; with RAF1, 19%; in the test with RET, 6%. For the same compound, the “%Inh” value in the test with RIOK1 is 15%; in the test with RIOK2, 17%; in the test on RIOK3, 27%; in the test with RIPK1 it was 1%.
`COc1cc2nccc(Nc3cccc(Oc4ccccc4)c3)c2cc1OC.Cl` [GW284543]: the “%Inh” value with PRKX turned out to be 22%; in the test on PRP4, 19%; in the test on PYK2 it was 0%; with QSK, 5%; in the test with RAF1 it was 5%; in the test on RET, 25%. Besides, the “%Inh” value is recorded as 21% in the test with RIOK1, 0% in the test on RIOK2, 4% with RIOK3 and 0% with RIPK1.
Consider `CCCC(=O)Nc1n[nH]c2ncc(-c3cccc4ccccc34)cc12` [SB-642057], for which the “%Inh” value in the test on PRKX was found to be 12%; with PRP4, 26%; in the test with PYK2, 0%; in the test with QSK it was 13%; in the test on RAF1 it was 9%; in the test with RET, 33%. Besides, the “%Inh” value in the test with RIOK1 stood at 19%; with RIOK2 it was 0%; in the test with RIOK3, 0%; in the test on RIPK1, 0%.
`CCCNC(=O)Nc1ccc(Oc2ncnc3ccn(C)c23)cc1`: the “%Inh” value in the test with PRKX is on record as 0%; with PRP4, 8%; in the test with PYK2 it was 3%; in the test with QSK, 0%; in the test with RAF1, 2%; in the test on RET, 8%. In addition, the “%Inh” value in the test on RIOK1 worked out at 9%; in the test with RIOK2, 10%; with RIOK3, 14%; in the test with RIPK1, 0%.
As to `CCn1c(-c2nonc2N)nc2ccccc21` [SB-693162/GW549034], the “%Inh” value in the test with PRKX was determined as 24%; in the test on PRP4 it was 0%; with PYK2, 0%; with QSK, 0%; with RAF1, 0%; in the test on RET it was 22%. Moreover, the “%Inh” value in the test on RIOK1 was 0%; in the test on RIOK2, 14%; in the test with RIOK3, 0%; in the test with RIPK1, 0%.
On to `O=C(Nc1n[nH]c2cc(-c3ccccc3F)ccc12)C1CC1` [SB-733371], for which the “%Inh” value with PRKX came to 0%; in the test on PRP4, 7%; in the test on PYK2 it was 15%; with QSK, 6%; in the test on RAF1, 35%; in the test on RET, 0%. Further, the “%Inh” value came to 50% with RIOK1, 0% in the test on RIOK2, 63% in the test with RIOK3 and 78% with RIPK1.
For `COc1ccc(CNC(=O)NC2CCN(c3ccnc(Nc4ccc(F)cc4)n3)C2)cc1` (stereo not drawn) [GSK1379706], the “%Inh” value in the test with PRKX turned out to be 18%; in the test with PRP4, 47%; in the test on PYK2, 1%; with QSK, 0%; in the test with RAF1, 6%; in the test on RET, 21%. Also, the “%Inh” value came to 8% in the test with RIOK1, 0% in the test on RIOK2, 0% in the test on RIOK3 and 0% in the test on RIPK1.
As to `CCC(=O)c1c(-c2ccccc2)c2cc(Cl)ccc2c(=O)n1Cc1cc(C(=O)NC2CC2)n(C)n1`, the “%Inh” value with PRKX stood at 0%; in the test with PRP4, 0%; with PYK2, 0%; in the test on QSK it was 0%; with RAF1 it was 40%; in the test with RET it was 0%. Also, the “%Inh” value in the test on RIOK1 is reported as 0%; in the test on RIOK2, 17%; with RIOK3 it was 10%; in the test with RIPK1 it was 0%.
On to `Cc1ccc(-c2ccc3c(ccc4sc5c(c43)NC[C@@H](C)N=C5N(C)C)n2)cn1`, for which the “%Inh” value with PRKX, with PRP4, with PYK2, in the test with QSK, with RAF1 and with RET was 0% each time. Also, the “%Inh” value with RIOK1, in the test on RIOK2, in the test on RIOK3 and with RIPK1 was 0% in each case.
On to `COc1cccc(-n2cnc3c(N)ncnc32)c1` [SKF-97416], for which the “%Inh” value in the test on PRKX came to 32%; in the test on PRP4 it was 0%; in the test on PYK2, 0%; in the test with QSK, 28%; in the test on RAF1, 0%; in the test on RET it was 0%. In addition, the “%Inh” value turned out to be 0% in the test on RIOK1, 22% in the test on RIOK2, 0% in the test with RIOK3 and 0% with RIPK1.
For the compound `COc1cc2nccc(Nc3ccc(OCc4ccc(NC(C)=O)cc4)cc3)c2cc1OC.Cl` [GW440135], the “%Inh” value is listed as 7% in the test on PRKX; 50% in the test on PRP4; 26% in the test on PYK2; 15% with QSK; 18% with RAF1; 11% in the test on RET. The “%Inh” value with RIOK1, with RIOK2, with RIOK3 and in the test with RIPK1 was 0% each time.
As to `O=C(NCc1cccs1)c1cc(C(=O)c2c(Cl)cccc2Cl)c[nH]1` [GW823670], the “%Inh” value in the test with PRKX turned out to be 0%; in the test on PRP4, 0%; in the test on PYK2, 0%; in the test on QSK, 0%; with RAF1, 0%; in the test with RET, 2%. Moreover, the “%Inh” value in the test on RIOK1 came out at 5%; in the test with RIOK2, 0%; in the test on RIOK3, 0%; with RIPK1 it was 0%.
Consider `O=C(Nc1ccc2c(c1)OCO2)NC1CCN(c2ccnc(NCc3ccc(F)cc3)n2)CC1` [GSK1379859], for which the “%Inh” value amounted to 3% with PRKX; 0% with PRP4; 0% in the test on PYK2; 0% with QSK; 3% with RAF1; 21% with RET. For the same compound, the “%Inh” value was 33% in the test with RIOK1, 0% with RIOK2, 30% in the test with RIOK3 and 17% in the test with RIPK1.
`CCC(=O)c1c(-c2ccccc2)c2cc(Cl)ccc2c(=O)n1Cc1cc(S(C)(=O)=O)n(CC(N)=O)n1`: the “%Inh” value was found to be 0% with PRKX; 38% in the test with PRP4; 0% in the test with PYK2; 0% in the test with QSK; 11% in the test with RAF1; 1% in the test with RET. The “%Inh” value came to 1% in the test on RIOK1, 0% in the test on RIOK2, 0% in the test with RIOK3 and 0% with RIPK1.
`Nc1ncnc2c1ncn2-c1cccc2ccccc12` [SKF-97184]: the “%Inh” value stood at 0% in the test on PRKX; 0% in the test with PRP4; 4% with PYK2; 6% in the test with QSK; 0% in the test on RAF1; 0% with RET. For the same compound, the “%Inh” value in the test with RIOK1 was found to be 7%; in the test with RIOK2, 0%; in the test on RIOK3 it was 5%; in the test with RIPK1 it was 0%.
As to `COC(=O)c1c(-c2ccccc2)c2cc(Br)ccc2c(=O)n1Cc1ccc(NC(=O)CCC(=O)O)cc1`, the “%Inh” value is listed as 10% with PRKX; 0% in the test with PRP4; 16% with PYK2; 0% in the test with QSK; 14% in the test with RAF1; 5% in the test with RET. Besides, the “%Inh” value in the test with RIOK1, in the test with RIOK2, with RIOK3 and in the test on RIPK1 was 0% throughout.
On to `COc1cccc(C2=C(N(C)c3ccccc3)C(=O)NC2=O)c1` [SB-334865], for which the “%Inh” value with PRKX came out at 25%; in the test with PRP4, 41%; in the test on PYK2 it was 8%; in the test with QSK, 1%; in the test with RAF1, 12%; in the test on RET, 17%. For the same compound, the “%Inh” value with RIOK1 amounted to 39%; in the test on RIOK2, 0%; in the test with RIOK3 it was 0%; with RIPK1 it was 0%.
